Laboratory results published in PubChem BioAssay (NCATS).
“And” between values parts separate entries of the source, which are not always exact repeats. Equal entries are not always repeated. Records with an inconclusive call do not appear. The source made the active and inactive calls. Calls follow the shape of the dose curve; as a rule, active = well fitted inhibition curve with a large enough effect; inconclusive = small, poorly fitted or top-dose-only effect; inactive = flat fitted curve, though single readings scatter.

Tests used:
GB4 = test: qHTS profiling for inhibitors of Plasmodium falciparum proliferation (AID 504749); conditions: P. falciparum in erythrocytes, SYBR Green DNA, 72 h; series mostly up to 28.7 µM
Outline: (§1)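 P. falciparum-infected erythrocytes (0.3% parasitemia, 2.5% hematocrit) incubated with compound 72 h at 37 C, 5% CO2. Parasite DNA detected by SYBR Green after lysis, overnight at room temperature; normalised to 0.29 uM artemisinin and DMSO.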

HB3 = test: as above; conditions: P. falciparum in erythrocytes, SYBR Green DNA, 72 h; series mostly up to 28.7 µM
Outline: as §1

ICS = test: as above; conditions: P. falciparum in erythrocytes, SYBR Green DNA, 72 h; series mostly up to 28.7 µM
Outline: as §1

N140 = test: as above; conditions: P. falciparum in erythrocytes, SYBR Green DNA, 72 h; series mostly up to 28.7 µM
Outline: as §1

P93_24 = test: as above; conditions: P. falciparum in erythrocytes, SYBR Green DNA, 72 h; series mostly up to 28.7 µM
Outline: as §1

P94_40 = test: as above; conditions: P. falciparum in erythrocytes, SYBR Green DNA, 72 h; series mostly up to 28.7 µM
Outline: as §1

PAD = test: as above; conditions: P. falciparum in erythrocytes, SYBR Green DNA, 72 h; series mostly up to 28.7 µM
Outline: as §1

PC15 = test: as above; conditions: P. falciparum in erythrocytes, SYBR Green DNA, 72 h; series mostly up to 28.7 µM
Outline: as §1

PC26 = test: as above; conditions: P. falciparum in erythrocytes, SYBR Green DNA, 72 h; series mostly up to 28.7 µM
Outline: as §1

SC27B = test: as above; conditions: P. falciparum in erythrocytes, SYBR Green DNA, 72 h; series mostly up to 28.7 µM
Outline: as §1

TAB109 = test: as above; conditions: P. falciparum in erythrocytes, SYBR Green DNA, 72 h; series mostly up to 28.7 µM
Outline: as §1

TAB113 = test: as above; conditions: P. falciparum in erythrocytes, SYBR Green DNA, 72 h; series mostly up to 28.7 µM
Outline: as §1

TAB165 = test: as above; conditions: P. falciparum in erythrocytes, SYBR Green DNA, 72 h; series mostly up to 28.7 µM
Outline: as §1

W2 = test: as above; conditions: P. falciparum in erythrocytes, SYBR Green DNA, 72 h; series mostly up to 28.7 µM
Outline: as §1

CRL-7250 = normal cell line; test: Cytotoxic Profiling of Annotated Libraries Using Quantitative High-Throughput Screening (AID 1296008); conditions: Five cell lines viability, CellTiter-Glo ATP luminescence, 48-72 h; max response: stronger effect = lower value; as to max response: % is scaled to controls: 0 for no effect and ±100 for the full control effect
Outline: (§2)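 Cells exposed to compounds for 48 or 72 hr at 37 degrees Celsius. Viability read as ATP-coupled luminescence with CellTiter-Glo after 10 min at room temperature.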

HEK293 = test: as above; conditions: Five cell lines viability, CellTiter-Glo ATP luminescence, 48-72 h; max response: stronger effect = lower value
Outline: as §2

HaCat = test: as above; conditions: Five cell lines viability, CellTiter-Glo ATP luminescence, 48-72 h; max response: stronger effect = lower value
Outline: as §2

JCK = test: qHTS profiling for inhibitors of Plasmodium falciparum proliferation (AID 504749); conditions: P. falciparum in erythrocytes, SYBR Green DNA, 72 h; series mostly up to 28.7 µM
Outline: as §1

PC49 = test: as above; conditions: P. falciparum in erythrocytes, SYBR Green DNA, 72 h; series mostly up to 28.7 µM
Outline: as §1

KB-3-1 = test: Cytotoxic Profiling of Annotated Libraries Using Quantitative High-Throughput Screening (AID 1296008); conditions: Five cell lines viability, CellTiter-Glo ATP luminescence, 48-72 h; max response: stronger effect = lower value; as to max response: % is scaled to controls: 0 for no effect and ±100 for the full control effect
Outline: as §2
Also: nearly all actives have a fitted effect of over 60% in size.
Potency is read from the fitted curve at half-maximal effect.

CCCCCCCCCCCCCCCC[N+](C)(C)CC
active: Potency (GB4) 3.79 µM | Potency (HB3) 7.08 µM | Potency (ICS) 1.41 µM | Potency (N140) 4.47 µM | Potency (P93_24) 5.62 µM | Potency (P94_40) 3.98 µM | Potency (PAD) 8.91 µM | Potency (PC15) 8.91 µM | Potency (PC26) 5.36 µM | Potency (SC27B) 5.62 µM | Potency (TAB109) 4.47 µM | Potency (TAB113) 5.01 µM | Potency (TAB165) 4.47 µM | Potency (W2) 3.79 µM | Potency (CRL-7250) 6.68 µM | Potency (HEK293) 2.99 µM | Potency (HaCat) 5.96 µM

CCOC(=O)c1cccc(N)c1
inactive: Potency (HB3) | Potency (ICS) | Potency (JCK) | Potency (N140) | Potency (P93_24) | Potency (P94_40) | Potency (PAD) | Potency (PC15) | Potency (PC49) | Potency (SC27B) | Potency (TAB109) | Potency (TAB113) | Potency (TAB165) | max response (CRL-7250) -5.88% | max response (HEK293) -0.911% | max response (HaCat) -20.5% | max response (KB-3-1) -6.64%
active: Potency (PC26) 16.9 µM

CC[N+](CC)(CCNC(=O)C(=O)NCC[N+](CC)(CC)Cc1ccccc1Cl)Cc1ccccc1Cl
inactive: outcome (CRL-7250) | max response (HEK293) 2.37% | max response (HaCat) -1.93% | max response (KB-3-1) -5.89%
active: Potency (GB4) 2.39 µM | Potency (ICS) 1.58 µM | Potency (JCK) 10 µM | Potency (P93_24) 0.794 µM | Potency (P94_40) 0.316 µM | Potency (PAD) 2.82 µM | Potency (PC49) 5.01 µM | Potency (SC27B) 3.98 µM | Potency (TAB109) 1.41 µM | Potency (TAB113) 3.16 µM | Potency (TAB165) 1.26 µM | Potency (W2) 1.2 µM

O=C(O)CNC(=O)c1ccccc1
inactive: Potency (GB4) | Potency (HB3) | Potency (ICS) | Potency (JCK) | Potency (N140) | Potency (P93_24) | Potency (P94_40) | Potency (PAD) | Potency (PC15) | Potency (PC26) | Potency (PC49) | Potency (SC27B) | Potency (TAB109) | Potency (TAB113) | Potency (TAB165) | Potency (W2) | max response (CRL-7250) 2.85% | max response (HEK293) -10.7% | outcome (HaCat) | max response (KB-3-1) -0.856%

Cc1ccccc1C(=O)Nc1ccc(C(=O)N2CCCC(N(C)C)c3ccccc32)cc1 (centres undefined)
active: Potency (CRL-7250) 23.7 µM | Potency (HEK293) 3.35 µM and 5.8 µM | Potency (KB-3-1) 7.31 µM

Cc1ncc(CSSCc2cnc(C)c(O)c2CO)c(CO)c1O
inactive: Potency (GB4) | Potency (HB3) | Potency (ICS) | Potency (JCK) | Potency (N140) | Potency (P93_24) | Potency (P94_40) | Potency (PAD) | Potency (PC15) | Potency (PC26) | Potency (PC49) | Potency (SC27B) | Potency (TAB109) | Potency (TAB113) | Potency (TAB165) | Potency (W2) | max response (CRL-7250) -3.39% | outcome (HEK293) | outcome (HaCat) | max response (KB-3-1) -0.0269%

CCCCCCCCCCCCCCCCCC(=O)OCC(O)CO (centres undefined)
inactive: Potency (GB4) | Potency (HB3) | Potency (ICS) | Potency (N140) | Potency (P94_40) | Potency (PAD) | Potency (PC15) | Potency (PC26) | Potency (PC49) | Potency (SC27B) | Potency (TAB109) | Potency (TAB113) | Potency (TAB165) | Potency (W2) | outcome (CRL-7250) | max response (HEK293) -6.82% | max response (HaCat) 4.32% | max response (KB-3-1) -3.37%

CCC(=O)c1c(O)cc(O)cc1O
inactive: Potency (GB4) | Potency (HB3) | Potency (ICS) | Potency (JCK) | Potency (N140) | Potency (P93_24) | Potency (P94_40) | Potency (PAD) | Potency (PC15) | Potency (PC26) | Potency (PC49) | Potency (SC27B) | Potency (TAB109) | Potency (TAB113) | Potency (TAB165) | Potency (W2) | max response (CRL-7250) 1.93% | outcome (HEK293) | max response (HaCat) 3.62% | max response (KB-3-1) -16.9%

Cc1c(C(C)C)c(=O)n(-c2ccccc2)n1C
inactive: Potency (GB4) | Potency (HB3) | Potency (ICS) | Potency (JCK) | Potency (N140) | Potency (P93_24) | Potency (P94_40) | Potency (PAD) | Potency (PC15) | Potency (PC26) | Potency (PC49) | Potency (SC27B) | Potency (TAB109) | Potency (TAB113) | Potency (TAB165) | Potency (W2) | max response (CRL-7250) 0.671% | outcome (HEK293) | outcome (HaCat) | max response (KB-3-1) -0.49%

CN=C(NC#N)Nc1ccc(C2=NNC(=O)CC2C)cc1 (centres undefined)
inactive: Potency (GB4) | Potency (PC26) | Potency (W2) | max response (CRL-7250) -12.9% | outcome (HEK293) | outcome (HaCat) | max response (KB-3-1) 6.06%
